Measurements taken from the supplement of paper PMC10849652.
Targets with a hit are over-represented here; the source holds about 8,800 in all. About 0.5% of all pairs of compound and target were hits. Unmarked numbers belong to inactive results.

Assays:
Test in all cases: log2 fold change, soluble protein after heating vs DMSO (PISA); higher = thermal stabilisation; K562 lysate, 10 uM; active = over 0.2 and 3.5 SD of the protein, either way, in both replicates (recomputed)
vemurafenib = compound: CCCS(=O)(=O)Nc1ccc(F)c(C(=O)c2c[nH]c3ncc(-c4ccc(Cl)cc4)cc23)c1F [vemurafenib]
In short: (§1)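 A 30 min treatment with 10 μM compound was applied to crude K562 extract at 1 mg/mL protein in PBS pH 7.4 with 1 mM MgCl2. Heating for 3 min spanned 48°C-58°C, after which aliquots were pooled, adjusted to 0.5% NP-40 at 4°C and spun at 21,000xg for 90 min. TMTpro 16plex LC-MS/MS of the supernatant, with channel sums equalised, gave values recorded as log-two fold change in thermal stability against solvent controls, from duplicates.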

[1] = compound: CCCS(=O)(=O)Nc1ccc(F)c(C(=O)c2c[nH]c3ncc(Cl)cc23)c1F
In short: as §1

barasertib = compound: CCN(CCCOc1ccc2c(Nc3cc(CC(=O)Nc4cccc(F)c4)[nH]n3)ncnc2c1)CCOP(=O)(O)O [barasertib]
In short: as §1

[2] = compound: CC[C@@H]1C(=O)N(C)c2cnc(Nc3ccc(C(=O)NC4CCN(C)CC4)cc3OC)nc2N1C1CCCC1
In short: as §1

volasertib = compound: CC[C@@H]1C(=O)N(C)c2cnc(Nc3ccc(C(=O)N[C@H]4CC[C@H](N5CCN(CC6CC6)CC5)CC4)cc3OC)nc2N1C(C)C [volasertib]
In short: as §1

[3] = compound: CCn1c(C(=O)N(C2CC2)C2CC2)cc2c3c(ncn3C)c(Nc3cc(C)n(C)n3)nc21
In short: as §1

[4] = compound: CCn1cc(-c2ccnc3[nH]c(-c4cccc(CN(C)C)c4)cc23)c(-c2ccc(NC(=O)N(C)C)cc2)n1
In short: as §1

[5] = compound: CN1CCC(CNc2ccc3ncc(-c4cccc(OC(F)(F)F)c4)n3n2)CC1
In short: as §1

saracatinib = compound: CN1CCN(CCOc2cc(OC3CCOCC3)c3c(Nc4c(Cl)ccc5c4OCO5)ncnc3c2)CC1 [saracatinib]
In short: as §1

sotrastaurin = compound: CN1CCN(c2nc(C3=C(c4c[nH]c5ccccc45)C(=O)NC3=O)c3ccccc3n2)CC1 [sotrastaurin]
In short: as §1

alvocidib = compound: CN1CC[C@H](c2c(O)cc(O)c3c(=O)cc(-c4ccccc4Cl)oc23)[C@H](O)C1 [alvocidib]
In short: as §1

Tubastatin A = compound: CN1CCc2c(c3ccccc3n2Cc2ccc(C(=O)NO)cc2)C1 [Tubastatin A]
In short: as §1

[6] = compound: CNC(=O)C1=CC=CC=C1NC2=NC(=NC=C2Cl)NC3=C(C=C(C=C3)N4CCOCC4)OC
In short: as §1

defactinib = compound: CNC(=O)c1ccc(Nc2ncc(C(F)(F)F)c(NCc3nccnc3N(C)S(C)(=O)=O)n2)cc1 [defactinib]
In short: as §1

[7] = compound: CNc1nc(-c2ccc3c(N)n[nH]c3c2)cc(N2C[C@@H](C(=O)NC3CCCCC3)CC[C@H]2C)n1
In short: as §1

encorafenib = compound: COC(=O)N[C@@H](C)CNc1nccc(-c2cn(C(C)C)nc2-c2cc(Cl)cc(NS(C)(=O)=O)c2F)n1 [encorafenib]
In short: as §1

[8] = compound: COC(=O)[C@H](CCSC)NC(=O)C1=C(C=C(C=C1)NC[C@H](CS)N)C2=CC=CC=C2
In short: as §1

alisertib = compound: COc1cc(Nc2ncc3c(n2)-c2ccc(Cl)cc2C(c2c(F)cccc2OC)=NC3)ccc1C(=O)O [alisertib]
In short: as §1

[9] = compound: COc1cc2nc(-c3cc(F)ccc3O)nc(N[C@@H]3CNC[C@H]3C(C)(C)O)c2cc1OC
In short: as §1

gefitinib = compound: COc1cc2ncnc(Nc3ccc(F)c(Cl)c3)c2cc1OCCCN1CCOCC1 [gefitinib]
In short: as §1

Chain of UniProt P30307 (P30307 whole entry, looked up): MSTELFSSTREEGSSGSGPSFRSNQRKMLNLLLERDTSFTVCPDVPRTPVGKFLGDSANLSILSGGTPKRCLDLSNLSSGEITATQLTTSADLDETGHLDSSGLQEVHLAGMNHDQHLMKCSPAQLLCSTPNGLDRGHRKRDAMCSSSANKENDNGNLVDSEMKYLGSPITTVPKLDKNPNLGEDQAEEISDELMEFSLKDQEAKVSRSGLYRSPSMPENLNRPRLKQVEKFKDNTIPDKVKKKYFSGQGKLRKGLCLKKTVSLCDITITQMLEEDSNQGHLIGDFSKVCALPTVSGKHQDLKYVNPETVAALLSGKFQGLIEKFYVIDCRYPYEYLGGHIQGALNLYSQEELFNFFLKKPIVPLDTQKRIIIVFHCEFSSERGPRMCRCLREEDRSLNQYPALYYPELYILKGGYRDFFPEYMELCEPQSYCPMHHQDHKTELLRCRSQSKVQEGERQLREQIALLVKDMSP
Chain of UniProt Q13555 (Q13555 whole entry, looked up): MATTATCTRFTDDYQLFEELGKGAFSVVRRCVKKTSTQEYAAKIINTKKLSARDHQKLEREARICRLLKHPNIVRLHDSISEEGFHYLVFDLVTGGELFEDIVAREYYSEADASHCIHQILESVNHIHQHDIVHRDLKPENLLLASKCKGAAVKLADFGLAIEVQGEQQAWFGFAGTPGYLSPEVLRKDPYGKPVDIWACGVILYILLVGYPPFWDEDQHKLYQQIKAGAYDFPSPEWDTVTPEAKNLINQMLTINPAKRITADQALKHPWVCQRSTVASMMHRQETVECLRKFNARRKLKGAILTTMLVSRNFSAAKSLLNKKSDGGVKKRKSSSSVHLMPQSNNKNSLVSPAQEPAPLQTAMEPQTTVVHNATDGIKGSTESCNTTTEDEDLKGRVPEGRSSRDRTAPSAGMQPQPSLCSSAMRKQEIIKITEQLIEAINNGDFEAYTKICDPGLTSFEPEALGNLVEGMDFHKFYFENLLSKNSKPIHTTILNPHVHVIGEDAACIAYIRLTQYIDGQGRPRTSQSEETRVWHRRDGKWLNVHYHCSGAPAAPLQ
Chain of UniProt O43861 (O43861 whole entry, looked up): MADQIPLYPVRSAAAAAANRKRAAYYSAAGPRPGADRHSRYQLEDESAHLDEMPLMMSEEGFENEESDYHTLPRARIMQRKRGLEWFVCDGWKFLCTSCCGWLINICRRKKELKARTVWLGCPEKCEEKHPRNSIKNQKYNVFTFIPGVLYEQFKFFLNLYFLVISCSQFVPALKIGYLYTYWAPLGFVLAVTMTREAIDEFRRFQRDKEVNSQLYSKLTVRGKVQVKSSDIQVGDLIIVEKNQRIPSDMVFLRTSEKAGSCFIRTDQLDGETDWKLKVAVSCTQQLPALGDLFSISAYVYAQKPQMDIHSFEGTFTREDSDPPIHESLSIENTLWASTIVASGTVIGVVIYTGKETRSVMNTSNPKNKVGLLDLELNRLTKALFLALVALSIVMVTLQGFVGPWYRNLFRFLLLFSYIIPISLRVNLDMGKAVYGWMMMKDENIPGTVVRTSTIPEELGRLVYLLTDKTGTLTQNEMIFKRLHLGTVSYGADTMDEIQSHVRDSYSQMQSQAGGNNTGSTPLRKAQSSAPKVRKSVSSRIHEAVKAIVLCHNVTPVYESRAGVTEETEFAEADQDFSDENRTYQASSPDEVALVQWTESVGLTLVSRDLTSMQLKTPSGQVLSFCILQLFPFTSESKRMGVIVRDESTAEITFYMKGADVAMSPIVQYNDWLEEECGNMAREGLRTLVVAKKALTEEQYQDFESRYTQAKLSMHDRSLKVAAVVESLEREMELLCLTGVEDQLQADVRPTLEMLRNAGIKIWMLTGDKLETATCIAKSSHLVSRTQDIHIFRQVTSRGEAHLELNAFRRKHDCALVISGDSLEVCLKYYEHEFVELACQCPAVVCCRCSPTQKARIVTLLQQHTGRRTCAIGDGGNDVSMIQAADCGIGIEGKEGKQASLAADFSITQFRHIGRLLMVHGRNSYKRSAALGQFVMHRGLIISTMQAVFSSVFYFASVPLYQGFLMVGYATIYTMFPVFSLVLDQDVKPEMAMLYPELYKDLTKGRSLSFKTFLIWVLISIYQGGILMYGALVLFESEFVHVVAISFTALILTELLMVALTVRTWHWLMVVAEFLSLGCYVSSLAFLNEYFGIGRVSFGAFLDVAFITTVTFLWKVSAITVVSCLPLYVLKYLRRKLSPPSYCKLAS
Chain of UniProt Q14839 (Q14839 whole entry, looked up): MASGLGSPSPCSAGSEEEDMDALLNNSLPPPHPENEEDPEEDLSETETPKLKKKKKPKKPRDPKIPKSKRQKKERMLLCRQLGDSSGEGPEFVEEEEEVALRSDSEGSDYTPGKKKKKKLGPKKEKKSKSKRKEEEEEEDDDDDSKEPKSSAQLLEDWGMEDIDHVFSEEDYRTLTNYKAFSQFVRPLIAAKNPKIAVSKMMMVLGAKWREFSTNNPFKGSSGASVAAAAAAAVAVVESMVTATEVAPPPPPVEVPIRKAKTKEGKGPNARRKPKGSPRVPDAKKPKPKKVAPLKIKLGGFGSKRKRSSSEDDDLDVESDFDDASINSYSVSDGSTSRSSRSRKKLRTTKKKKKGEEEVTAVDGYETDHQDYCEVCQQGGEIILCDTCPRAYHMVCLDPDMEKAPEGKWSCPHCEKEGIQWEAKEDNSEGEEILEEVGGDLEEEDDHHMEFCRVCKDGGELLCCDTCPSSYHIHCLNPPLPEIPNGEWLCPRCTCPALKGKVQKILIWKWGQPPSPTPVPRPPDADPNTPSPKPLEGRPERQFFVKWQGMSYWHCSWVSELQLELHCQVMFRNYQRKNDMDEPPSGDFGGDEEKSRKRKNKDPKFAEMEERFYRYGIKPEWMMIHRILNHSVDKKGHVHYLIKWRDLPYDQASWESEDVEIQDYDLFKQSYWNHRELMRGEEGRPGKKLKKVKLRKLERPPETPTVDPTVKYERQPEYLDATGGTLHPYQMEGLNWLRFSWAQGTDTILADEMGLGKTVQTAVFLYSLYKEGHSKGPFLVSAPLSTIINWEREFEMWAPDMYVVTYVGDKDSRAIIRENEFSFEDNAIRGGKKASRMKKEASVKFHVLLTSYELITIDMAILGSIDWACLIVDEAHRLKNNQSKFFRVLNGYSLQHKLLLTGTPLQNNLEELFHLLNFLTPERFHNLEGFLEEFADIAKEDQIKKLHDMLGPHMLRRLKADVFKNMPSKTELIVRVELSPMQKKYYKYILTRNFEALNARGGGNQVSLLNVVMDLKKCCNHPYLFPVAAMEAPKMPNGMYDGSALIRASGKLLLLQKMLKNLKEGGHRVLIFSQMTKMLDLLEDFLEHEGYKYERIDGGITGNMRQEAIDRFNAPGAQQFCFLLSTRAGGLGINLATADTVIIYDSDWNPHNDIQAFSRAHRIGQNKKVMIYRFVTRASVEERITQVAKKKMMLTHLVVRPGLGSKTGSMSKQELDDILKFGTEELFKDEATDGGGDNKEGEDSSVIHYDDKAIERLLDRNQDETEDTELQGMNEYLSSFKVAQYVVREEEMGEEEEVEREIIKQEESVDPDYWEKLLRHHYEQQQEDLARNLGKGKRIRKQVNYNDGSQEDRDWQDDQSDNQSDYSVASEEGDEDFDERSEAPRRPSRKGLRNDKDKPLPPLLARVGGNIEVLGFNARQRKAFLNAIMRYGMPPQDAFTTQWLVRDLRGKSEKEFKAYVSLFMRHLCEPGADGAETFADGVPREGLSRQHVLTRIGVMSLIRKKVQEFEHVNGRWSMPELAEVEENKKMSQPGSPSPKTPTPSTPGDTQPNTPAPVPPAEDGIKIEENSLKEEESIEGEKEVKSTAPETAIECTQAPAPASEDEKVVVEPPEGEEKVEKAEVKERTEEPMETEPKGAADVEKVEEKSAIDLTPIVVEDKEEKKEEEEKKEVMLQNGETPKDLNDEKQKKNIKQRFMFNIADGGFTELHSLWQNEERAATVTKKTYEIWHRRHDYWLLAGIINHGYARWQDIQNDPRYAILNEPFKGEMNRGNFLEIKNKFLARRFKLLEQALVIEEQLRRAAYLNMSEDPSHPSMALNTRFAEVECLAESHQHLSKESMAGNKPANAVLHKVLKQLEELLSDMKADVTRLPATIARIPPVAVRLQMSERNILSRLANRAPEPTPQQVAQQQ
Chain of UniProt P14635 (P14635 whole entry, looked up): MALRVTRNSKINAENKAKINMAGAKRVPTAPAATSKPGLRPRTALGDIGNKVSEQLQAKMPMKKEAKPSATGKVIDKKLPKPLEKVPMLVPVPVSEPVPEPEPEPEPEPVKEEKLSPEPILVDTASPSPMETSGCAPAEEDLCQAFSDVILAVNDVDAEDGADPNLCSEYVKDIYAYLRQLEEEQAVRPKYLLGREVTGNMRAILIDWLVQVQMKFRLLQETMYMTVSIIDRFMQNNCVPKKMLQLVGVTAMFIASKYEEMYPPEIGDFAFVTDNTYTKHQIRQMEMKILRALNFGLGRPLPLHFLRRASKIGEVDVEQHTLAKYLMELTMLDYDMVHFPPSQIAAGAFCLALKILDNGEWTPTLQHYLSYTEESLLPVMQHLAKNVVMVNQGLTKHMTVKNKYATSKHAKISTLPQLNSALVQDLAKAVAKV
Chain of UniProt P50750 (P50750 whole entry, looked up): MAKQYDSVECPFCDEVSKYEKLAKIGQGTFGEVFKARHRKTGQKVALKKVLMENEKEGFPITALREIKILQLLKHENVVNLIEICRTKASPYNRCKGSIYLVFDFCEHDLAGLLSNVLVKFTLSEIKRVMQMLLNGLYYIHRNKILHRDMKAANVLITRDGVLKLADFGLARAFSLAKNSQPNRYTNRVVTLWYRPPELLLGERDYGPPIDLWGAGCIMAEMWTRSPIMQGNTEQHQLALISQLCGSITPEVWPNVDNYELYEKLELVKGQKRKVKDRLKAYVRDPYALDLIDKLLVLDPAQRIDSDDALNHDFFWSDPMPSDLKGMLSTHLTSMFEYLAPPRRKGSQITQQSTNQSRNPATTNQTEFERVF
Chain of UniProt Q9Y2V2 (Q9Y2V2 whole entry, looked up): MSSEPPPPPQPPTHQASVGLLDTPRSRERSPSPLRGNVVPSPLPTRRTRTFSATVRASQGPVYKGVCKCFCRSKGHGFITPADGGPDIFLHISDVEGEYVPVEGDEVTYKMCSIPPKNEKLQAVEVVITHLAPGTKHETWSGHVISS

| Target | log2 fold change (vemurafenib) | log2 fold change [1] | log2 fold change (barasertib) | log2 fold change [2] | log2 fold change (volasertib) | log2 fold change [3] | log2 fold change [4] | log2 fold change [5] | log2 fold change (saracatinib) | log2 fold change (sotrastaurin) | log2 fold change (alvocidib) | log2 fold change (Tubastatin A) | log2 fold change [6] | log2 fold change (defactinib) | log2 fold change [7] | log2 fold change (encorafenib) | log2 fold change [8] | log2 fold change (alisertib) | log2 fold change [9] | log2 fold change (gefitinib) |
| --- | --- | --- | --- | --- | --- | --- | --- | --- | --- | --- | --- | --- | --- | --- | --- | --- | --- | --- | --- | --- |
| ATG7 (UniProt O95352) | -0.031 | 0.014 | -0.002 | -0.032 | -0.052 | 0.021 | -0.058 | 0.091 | -0.003 | 0.037 | 0.01 | -0.075 | 0.001 | 0.012 | -0.04 | 0.021 | -0.031 | 0.006 | -0.008 | 0.019 |
| CCNB1 (UniProt P14635) | 0.032 | -0.021 | 0.019 | 0.03 | -0.043 | -0.031 | -0.023 | -0.012 | 0.002 | -0.038 | -0.015 | 0.021 | -0.003 | -0.117 | 0.028 | 0.029 | -0.023 | 0 | 0.407 (active) | -0.024 |
| ATP13A1 (UniProt Q9HD20) | -0.006 | 0.013 | -0.006 | 0.023 | -0.036 | 0.067 | 0.004 | -0.343 (active) | 0.012 | -0.012 | 0.051 | 0.036 | -0.012 | 0.028 | -0.002 | -0.008 | -0.067 | 0.055 | 0.03 | 0.011 |
| CAMLG (UniProt P49069) | -0.027 | 0 | -0.021 | 0.026 | 0.002 | -0.089 | 0.257 (active) | -0.04 | -0.026 | -0.002 | 0.051 | -0.037 | 0.044 | 0.067 | -0.012 | 0.09 | -0.13 | 0.136 | 0.006 | 0.028 |
| CDC25C (UniProt P30307) | 0.031 | 0.093 | -0.028 | -0.08 | -0.004 | 0.083 | 0.314 | 0.155 | -0.053 | 0.016 | 0.022 | -0.09 | 0.041 | 0.067 | -0.073 | 0.078 | 0.14 | 0.054 | 0.04 | -0.069 |
| CDK9 isoform 2 (UniProt P50750) | -0.117 | -0.064 | -0.025 | 0.009 | 0.002 | 0.175 | -0.203 | 0.079 | 0.005 | 0.34 (active) | 0.578 (active) | -0.042 | 0.024 | 0.392 (active) | 0.016 | -0.008 | -0.033 | -0.003 | 0.191 | 0.008 |
| CASP6 (UniProt P55212) | 0.006 | -0.012 | -0.071 | 0.018 | -0.017 | 0.025 | 0.242 | 0.013 | -0.004 | -0.016 | -0.011 | -0.003 | 0.067 | 0.039 | -0.046 | -0.015 | -0.026 | 0.023 | -0.029 | 0.061 |
| C2CD5 isoform 3 (UniProt Q86YS7) | 0.068 | 0.022 | 0.049 | 0.062 | -0.025 | -0.069 | -0.309 (active) | 0.162 | 0.058 | -0.023 | -0.157 | 0.006 | -0.003 | -0.002 | 0.01 | 0.054 | -0.028 | -0.016 | 0.016 | 0.054 |
| CHD4 isoform 2 (UniProt Q14839) | 0 | 0.002 | 0.028 | -0.003 | -0.002 | 0.022 | -0.054 | -0.017 | 0.002 | 0.02 | -0.004 | -0.069 | -0.014 | 0.007 | 0.017 | 0.013 | 0.087 | 0.016 | -0.007 | -0.014 |
| CDK11B (UniProt P21127) | 0.025 | 0.002 | 0.022 | -0.087 | -0.057 | 0.029 | -0.047 | -0.048 | -0.024 | 0.01 | 0.273 (active) | -0.081 | 0.012 | -0.013 | 0.019 | -0.012 | 0.108 | 0.012 | -0.036 | -0.016 |
| ATP9B (UniProt O43861) | -0.046 | 0.02 | -0.024 | -0.081 | -0.051 | -0.015 | -0.07 | 0.189 | 0.046 | -0.071 | -0.076 | 0.048 | 0.044 | -0.117 | -0.018 | 0.068 | 0.012 | -0.081 | 0.16 | -0.015 |
| BCAR1 isoform 6 (UniProt P56945) | 0.038 | 0.018 | 0.015 | -0.065 | -0.018 | -0.003 | 0.064 | -0.012 | 0.032 | -0.038 | 0.074 | -0.009 | 0.009 | -0.032 | 0.012 | 0.018 | 0.014 | 0.009 | 0.08 | 0.065 |
| CDC40 (UniProt O60508) | 0.01 | 0.013 | -0.016 | -0.105 | -0.001 | 0.034 | -0.006 | 0.046 | -0.056 | -0.049 | 0.016 | 0.147 | 0.045 | -0.002 | 0.069 | 0.095 | 0.069 | -0.049 | 0.034 | -0.021 |
| CAMK2G isoform 8 (UniProt Q13555) | 0.067 | -0.03 | 0.058 | 0.102 | -0.033 | -0.079 | -0.001 | 0.022 | 0.086 | 0.345 (active) | 0.334 (active) | -0.098 | 0.223 | 0.006 | 0.034 | -0.199 | -0.007 | -0.013 | 0.144 | -0.013 |
| CARHSP1 (UniProt Q9Y2V2) | 0.032 | -0.015 | 0.024 | 0.033 | -0.024 | -0.061 | -0.02 | 0.044 | 0 | -0.042 | 0.031 | 0.065 | 0.009 | -0.033 | 0.078 | -0.013 | -0.055 | -0.014 | 0.01 | -0.029 |
| CCDC22 (UniProt O60826) | -0.054 | 0.026 | 0.052 | -0.053 | -0.013 | 0.026 | -0.027 | -0.01 | 0.01 | 0.028 | 0.024 | -0.063 | 0.012 | -0.03 | 0.009 | 0.031 | -0.029 | 0.002 | -0.009 | 0.027 |
